Source: paper PMC5540273 (PLoS ONE, 2017)

Experiments:
Conditions in all cases: concentration: 1 μM, replicates: in singlicate; n = 1
[1] = tested on: MET
[2] = tested on: T1, MINK
T1 construct: gene MINK1

[3] = tested on: MKK7
[4] = tested on: MKNK1
[5] = tested on: MKNK2
[6] = tested on: T2, MLCK
T2 construct: gene MYLK3

[7] = tested on: T3, MLK1
T3 construct: gene MAP3K9

[8] = tested on: MLK2
[9] = tested on: MLK3
[10] = tested on: MRCKA
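Further: KINOMEscan kinase panel screen.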

| SMILES | %Inh [1] | %Inh [2] | %Inh [3] | %Inh [4] | %Inh [5] | %Inh [6] | %Inh [7] | %Inh [8] | %Inh [9] | %Inh [10] |
| --- | --- | --- | --- | --- | --- | --- | --- | --- | --- | --- |
| COC(=O)c1c(-c2ccccc2)c2cc(Br)ccc2c(=O)n1Cc1ccc(S(C)(=O)=O)cc1 | 2% | 10% | 19% | 8% | 0% | 3% | 1% | 0% | 0% | 0% |
| Nc1n[nH]c2nnc(-c3ccccc3)c(-c3ccccc3)c12 [GW554060] | 0% | 0% | 7% | 11% | 49% | 0% | 0% | 0% | 8% | 4% |
| Cc1nnc(-c2ccc3ncn(-c4ccc(S(C)=O)cc4)c3c2)o1 (centres unmarked) | 0% | 14% | 12% | 0% | 20% | 11% | 0% | 0% | 0% | 0% |
| CCC(=O)c1c(-c2ccccc2)c2cc(Cl)ccc2c(=O)n1Cc1cc(S(C)(=O)=O)n(CC(F)F)n1 | 6% | 0% | 0% | 0% | 0% | 0% | 42% | 0% | 0% | 0% |
| Nc1nc(N)c2nc(-c3ccccc3)[nH]c2n1 [SKF-12778] | 0% | 0% | 29% | 0% | 1% | 0% | 40% | 66% | 40% | 15% |
| COc1ccc(-c2coc3ccc(-c4nnc(SCc5cccc(C#N)c5)o4)cc23)cc1 | 0% | 9% | 17% | 20% | 2% | 2% | 0% | 18% | 11% | 0% |
| COc1cc2ncn(-c3cc(OCCCc4ccccc4)c(C(N)=O)s3)c2cc1OC [GSK205189] | 5% | 3% | 0% | 3% | 0% | 0% | 3% | 19% | 8% | 0% |
| COc1cc2ncn(-c3cc(OCc4ccncc4Br)c(C(N)=O)s3)c2cc1OC [GW854278] | 0% | 44% | 0% | 15% | 8% | 0% | 2% | 17% | 9% | 0% |
| CCc1ccc(-c2ccc3c(c2)-c2nn(C)cc2S(=O)(=O)N3C)cc1 | 0% | 41% | 16% | 37% | 0% | 28% | 1% | 29% | 11% | 0% |
| Nc1ncnc2c1ncn2-c1cccc(F)c1 [SKF-97560] | 18% | 9% | 29% | 0% | 32% | 18% | 5% | 30% | 10% | 0% |
| O=C(Nc1n[nH]c2nc(-c3ccccc3)c(Cl)cc12)C1CC1 [SB-734909] | 0% | 28% | 0% | 17% | 8% | 26% | 0% | 0% | 0% | 0% |
| Cn1c(=O)c(F)c(Nc2ccc(I)cc2F)c2c(=O)n(OC[C@H](O)CO)cnc21 | 12% | 0% | 0% | 4% | 0% | 0% | 19% | 25% | 9% | 20% |
| CC(C)(C)c1ccc(C(=O)Nc2cn3cc(-c4ccccc4)ccc3n2)cc1 | 0% | 36% | 0% | 0% | 13% | 14% | 0% | 0% | 0% | 0% |
| COc1cc2nccc(Nc3ccc(OCc4ccc(NC(C)=O)cc4)cc3)c2cc1OC.Cl [GW440135] | 0% | 70% | 27% | 6% | 15% | 0% | 0% | 2% | 14% | 9% |
| CN1C(=O)C(Nc2ccccc2)=C(c2ccccc2)C1=O [SB-300079] | 0% | 17% | 20% | 0% | 0% | 9% | 0% | 34% | 0% | 6% |
| CCC(=O)c1c(-c2ccccc2)c2cc(Cl)ccc2c(=O)n1Cc1cc(C(=O)NC2CC2)n(C)n1 | 0% | 0% | 25% | 0% | 11% | 5% | 0% | 15% | 0% | 8% |
| Cc1cc(Nc2nc(-c3cccc(C)n3)nc3ccccc23)ccn1 [GW872411] | 32% | 1% | 0% | 1% | 0% | 0% | 0% | 28% | 0% | 0% |
